Screening results deposited in PubChem by several laboratories.
Rtt109 HAT inh = C. albicans Rtt109 histone acetyltransferase inhibition; purified Rtt109/Vps75, ThioGlo CoA-SH fluorescence, 4 h; inhibition, % at 34.9 µM; hit rate 0.16% among 330,000; AID 540336;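 active = inhibition of at least 50% in every replicate; inconclusive = best replicate reaches 50% inhibition but some replicates fall short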
GRK2 aptamer HTS = inhibitors of human GRK2 displacing RNA aptamer; inhibition of aptamer binding, % at 10 µM; P25098; hit rate 0.59% among 330,000; bead flow cytometry, FAM-aptamer displacement from GRK2;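 active = inhibition of aptamer binding above 40%, roughly 3 SD of noise, on plates passing a quality check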;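 note: median bead fluorescence of bound FAM aptamer so fluorescent compounds give negative values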
Rce1 inhib = yeast Ras-converting enzyme inhibition; Q03530; yeast membranes, quenched prenylated peptide cleavage fluorescence; calls only; hit rate 0.27% among 290,000; AID 2563;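 active = fall in fluorescence gain of 50% or more versus controls, with final raw signal at or below 3038400; inconclusive = same 50% fall but final raw signal above 3038400; inactive = fall in fluorescence gain under 50%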;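 note: plate controls were neutral control wells for no effect and wells lacking membranes for full effect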
Target sequence (Q03530 whole entry, looked up): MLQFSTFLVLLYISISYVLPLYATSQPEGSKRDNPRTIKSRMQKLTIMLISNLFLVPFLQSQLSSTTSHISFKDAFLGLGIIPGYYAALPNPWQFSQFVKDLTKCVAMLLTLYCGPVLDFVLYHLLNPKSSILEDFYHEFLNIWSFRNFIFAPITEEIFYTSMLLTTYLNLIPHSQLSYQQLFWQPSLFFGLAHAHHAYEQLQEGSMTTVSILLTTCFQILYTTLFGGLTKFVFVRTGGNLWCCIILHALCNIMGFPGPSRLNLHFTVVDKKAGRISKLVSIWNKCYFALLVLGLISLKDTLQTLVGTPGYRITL
Efflux pump inh = antifungal efflux pump inhibition, Nile Red retention; S. cerevisiae Candida pump triplex; inhibition, % at 10 µM; hit rate 0.44% among 330,000; AID 485275;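 active = plate passing quality check with inhibition over a set limit, or well fluorescence over plate mean plus 4 SD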;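 note: Nile Red retained in pooled yeast measured as flow cytometry median fluorescence; 0% = buffer negative control and 100% = Enniatin B positive control; higher means more Nile Red kept so more efflux inhibition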
ALR inh = blocks human ALR sulfhydryl oxidase activity; P55789; purified ALR, DTT oxidation, H2O2 HRP-luminol luminescence; inhibition, % (concentration not given with the values); hit rate 3.8% among 290,000; AID 485317;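 active = mean replicate inhibition above about 79%, with every replicate also reaching it, limit read from the data; inconclusive = only one of the two criteria met; inactive = mean below limit and not every replicate reaching it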
Target sequence (P55789 whole entry, looked up): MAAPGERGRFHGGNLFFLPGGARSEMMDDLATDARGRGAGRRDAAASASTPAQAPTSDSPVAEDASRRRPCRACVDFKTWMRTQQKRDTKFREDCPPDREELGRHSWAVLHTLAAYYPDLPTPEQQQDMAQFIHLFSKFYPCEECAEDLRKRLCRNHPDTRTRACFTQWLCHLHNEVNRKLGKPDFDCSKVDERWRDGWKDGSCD
HDAC3 inh = blocks human histone deacetylase 3. O15379. recombinant HDAC3, fluorogenic peptide/trypsin coupled, fluorescence. inhibition, % at 8.3 µM. hit rate 0.15% among 320,000; in the data active = inhibition above about 26%, passing the limit was not always enough; inconclusive = no clear call, values can overlap the other calls
* = called active by the depositor; i = inactive; ? = inconclusive; / = no result given; + = active, no number. This is a sample that favours compounds with a hit; in the whole collection about 4.5% have one here.

SMILES	Rtt109 HAT inh	GRK2 aptamer HTS	Rce1 inhib	Efflux pump inh	ALR inh	HDAC3 inh
COc1ccccc1N1CCN(S(=O)(=O)c2c(C)[nH]c(=O)[nH]c2=O)CC1	-0.9	0.0	i	0.0	96.6*	-8.3
CCC1(C)OC(=O)NN(c2ccc(C)cc2)C1(C)O (stereo not drawn)	0.6	0.0	i	0.2	95.2*	-2.1
CCCCC(CC)C(=O)O (stereo not drawn)	-6.9	2.0	/	-0.1	/	/
CCC(c1nnnn1CCOC)N(Cc1cc2cc(C)c(C)cc2[nH]c1=O)CC1CCCO1 (stereo not drawn)	-18.4	0.0	i	-0.2	99.1*	-0.8
Cc1ccc2sc(N3CCN(CCNC(=O)c4ccco4)CC3)nc2c1C	4.9	0.0	i	0.1	-10.2	6.5
O=C(N/N=C/c1sc2ccccc2c1O)c1cccc2ccccc12	11.7	0.0	i	-0.3	35.8	9.6
C=CCN1C(=O)/C(=c2\sc3nc(=O)c(Cc4ccccc4Cl)nn3c2=O)c2ccccc21	3.4	0.0	i	0.0	95.6*	3.7
O=C(c1ccccc1-c1ncc[nH]1)N1CCc2c([nH]c3ccccc23)C1c1ccccn1 (stereo not drawn)	11.9	0.0	i	-0.2	/	-0.3
COc1ccc(NC(=O)CSc2nc(N)c(C(=O)Nc3ccc(N(C)C)cc3)s2)cc1	3.6	0.0	i	0.3	98.7*	-8.0
CCOC(=O)C1CCN(S(=O)(=O)c2ccc3oc(=O)ccc3c2)CC1	4.8	0.0	i	0.0	/	-10.4
COc1cccc(CNC(=O)CCCCCNC(=O)N2CCn3c2nc2ccccc23)c1	0.8	0.0	i	0.1	-3.4	-6.0
Cc1ccc(CN(C)C(=O)CCc2nc3sc4c(c3c(=O)[nH]2)CCCC4)o1	-9.6	0.0	i	0.2	98.2*	2.7
O=C(CNS(=O)(=O)c1ccc([N+](=O)[O-])cc1)N/N=C/c1ccc(O)cc1O	6.0	0.0	i	-0.1	50.6	8.0
CCN(CC)c1ccc(/C=N/NC(=O)CNC(=O)c2ccccn2)cc1	2.1	1.0	i	0.1	95.3*	-3.8
CCC1(C)OC(=O)N2CCc3c(C)[nH]c4c(C)ccc(c34)C21C (stereo not drawn)	5.1	0.0	i	0.0	98.4*	/
CC(NC(=O)/C(C#N)=C/c1ccc(OCC(=O)O)cc1)c1ccccc1 (stereo not drawn)	2.4	1.0	i	0.7	6.2	1.6
CCN(C(=O)CSc1nc2ccccc2n1C)C1CCS(=O)(=O)C1 (stereo not drawn)	0.8	1.0	/	0.1	-5.5	1.0
COc1c(O)cc2oc(-c3ccc(O)cc3)cc(=O)c2c1O	6.4	6.0	i	0.0	93.9*	-3.8
COc1ccc(-c2nc(NC(=O)c3ccc(OCC(=O)N4CCOCC4)c(OC)c3)sc2C)cc1	-5.3	3.0	i	-0.1	96.1*	-1.0
O=C(N1CCN(c2ccccc2F)CC1)C1(c2cccs2)CCOCC1	5.8	2.0	i	0.3	2.7	1.4
O=C(O)c1ccc(N/N=C/c2ccc(-c3ccccc3Cl)o2)cc1	6.9	0.0	+	-0.1	/	-15.7
O=C(O)C1Nc2ccc(OC(F)(F)F)cc2C2C=CCC12 (stereo not drawn)	/	29.0	i	0.1	96.8*	3.6
COCCn1c(SCC(=O)Nc2cccnc2Cl)nc2cc(Cl)ccc2c1=O	-6.3	4.0	/	0.2	3.1	1.3
Cc1c(Cl)ccc2c(C(=O)NCCN3CCCCC3)cc(-c3ccccn3)nc12	2.9	0.0	i	-0.1	-2.8	-1.8
CC(=O)Oc1cc2oc(=O)cc(C)c2cc1Cl	-19.4	5.0	i	-0.2	96.9*	-246.2
SMILES	Rtt109 HAT inh	GRK2 aptamer HTS	Rce1 inhib	Efflux pump inh	ALR inh	HDAC3 inh
O=S(=O)(c1cccc2cccnc12)N1CCN(c2ccccn2)CC1	7.7	0.0	i	-0.1	-0.1	10.4
O=C(Nc1ccc2c(c1)CCC2)c1ccccc1	-4.2	0.0	i	0.0	93.2*	-7.1
CCN(CCCNC(=O)CNC(=O)Cn1cnc2ccccc2c1=O)c1ccccc1	-9.1	0.0	/	-0.1	98.0*	7.8
COc1ccc(N2CCC(CNC(=O)Nc3ccc(C)c(C)c3)C2)cc1 (stereo not drawn)	-14.9	0.0	i	0.3	15.1	-5.2
COc1ccc(N(CC(=O)NC2CCCCC2C)S(=O)(=O)c2c(C)nn(C)c2C)cc1 (stereo not drawn)	-2.3	0.0	i	0.0	-4.7	0.7
Cc1ccccc1NS(=O)(=O)c1ccc(Cl)cc1	14.8	1.0	i	-0.1	4.6	1.4
CSc1ccc(/C=C2/C(=N)N3N=C(CC(=O)N4CCCC4)SC3=NC2=O)cc1	12.3	0.0	i	0.4	11.7	-1.6
COc1ccccc1N1CCN(S(=O)(=O)c2ccc(F)cc2)CC1	33.3	0.0	i	0.1	38.8	-5.1
O=C(CSc1ncnc2c1oc1ccccc12)Nc1nc2ccccc2s1	-5.7	0.0	i	0.0	95.5*	-7.8
O=C(O)c1ccc(-n2c(/C=C/c3ccccc3)nc3ccccc3c2=O)cc1	-6.5	4.0	i	0.1	98.9*	2.7
CC(=O)c1cccc(NC(=S)NNC(=O)c2ccc(C)c([N+](=O)[O-])c2)c1	-5.3	0.0	i	0.0	62.8	3.2
O=C(NCC(c1ccco1)N1CCc2ccccc2C1)c1ccc(Br)cc1 (stereo not drawn)	0.9	0.0	i	-0.1	-7.3	5.8
N/C(=N\N=C\c1ccc(O)c(O)c1)c1nonc1N	-6.4	4.0	i	0.0	31.6	8.1
NC(=S)NNc1ccnc2cc(Cl)ccc12	10.7	0.0	i	-0.1	103.3*	-2.3
Cc1cc(=O)n2nc(N3CCC(C(=O)NCC(C)c4ccccc4)CC3)sc2n1 (stereo not drawn)	-0.3	0.0	i	0.1	0.6	5.0
Nc1ccc(-c2nc3cc(N)ccc3o2)cc1	-33.4	0.0	i	-0.1	92.7*	-13.8
O=C(CC1CCCC1)Nc1ccc(Cl)c(S(=O)(=O)N2CCOCC2)c1	5.3	1.0	/	-0.3	-0.7	5.0
CCOc1ccc(NC(=O)CSc2nc(=O)n(Cc3cccnc3)c3c2CCC3)cc1	4.2	0.0	i	0.1	98.9*	-3.5
COc1ccc(C(CNC(=O)COc2cccc(C(F)(F)F)c2)N2CCCC2)cc1 (stereo not drawn)	0.4	0.0	/	0.0	-6.5	3.2
COc1cc(C(=O)Oc2cc(N)n(S(=O)(=O)c3ccc(F)cc3)n2)cc(OC)c1OC	6.5	0.0	i	-0.1	13.9	6.9
Cc1nc2ccccc2n1CCc1nc2c3ccccc3nc(=S)n2[nH]1	7.0	0.0	i	0.0	91.6*	-5.7
O=C(O)c1cccc(-n2cccc2/C=C2/SC(=O)N(CC(=O)N3CCCC3)C2=O)c1	14.0	34.0	i	0.1	/	1.7
O=C(NCC(c1cccnc1)N1CCN(c2ccc(F)cc2)CC1)C1CCCCC1 (stereo not drawn)	3.8	1.0	i	0.2	98.1*	4.2
Cc1ccc(NC(=S)N2CCOCC2)cc1	-7.9	0.0	i	0.2	-1.0	-4.7
COc1cc(/C=N/Nc2cc(C)nc(N)n2)ccc1O	-2.4	1.0	i	0.0	97.7*	5.7
O=C(Cc1coc2cc(O)ccc12)NNC(=O)c1ccc(Br)s1	4.3	1.0	/	-0.1	99.3*	1.2
COc1ccc(CN2C(=O)CNC2=S)cc1	0.0	0.0	i	-0.1	/	-1.4
